Source: the supplement of paper PMC7366291
Counter-ions that a name gives are not always drawn. ± gives the standard deviation or the standard deviation of the averaged measurements.

How the values were obtained:
Conditions in all cases: 25 µM; exposure: 24-48 hpf
[1] = system: Danio rerio Tg(wt1b:EGFP) embryo, pronephros; experiment: glomerular separation, fold change vs DMSO control; higher = glomeruli further apart (abnormal)
Method in brief: (§1)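 Dechorionated Tg(wt1b:EGFP) zebrafish embryos were exposed to 25 μM compound in 0.5% DMSO, HEPES-buffered E3 with 0.003% PTU, from 24 to 48 hpf at 28.5°C. Pronephroi were imaged dorsally in agarose-filled 96-well plates (470 nm, 10 z-slices). On maximum projections, 16 reference points were set manually in Fiji and a macro computed distances and angles. Values more than 2 SD from the feature mean were excluded. Each feature is a fold change relative to the mean of same-day DMSO controls.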

[2] = system: Danio rerio Tg(wt1b:EGFP) embryo, pronephros; experiment: glomerular width (mean of left and right), fold change vs DMSO control; higher = wider glomerulus
Method in brief: as §1

[3] = system: Danio rerio Tg(wt1b:EGFP) embryo, pronephros; experiment: fraction of imaged embryos annotated as normal kidney; higher = less nephrotoxic; extreme values may be limits of the assay
Method in brief: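 Embryos of the Tg(wt1b:EGFP) zebrafish line were dechorionated and held in 12-well plates with 25 μM compound in 0.5% DMSO and 5 mM HEPES-buffered E3 containing 0.003% PTU, from 24 to 48 hpf at 28.5°C. Larvae were then anaesthetised with tricaine, set dorsal side up in agarose-filled 96-well plates, and their pronephroi imaged by widefield fluorescence at 470 nm over 10 z-slices. Each value is the fraction of embryos per treatment placed in the normal-kidney category after manual annotation of maximum projections.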

[4] = system: Danio rerio Tg(wt1b:EGFP) embryo, pronephros; experiment: pronephric angle neck segment to proximal convoluted tubule (mean of left and right), fold change vs DMSO control; higher = larger pronephric angle
Method in brief: as §1

With COc1ccc(OC)c(C(O)CNC(=O)CN)c1 (stereo not drawn) [Midodrine hydrochloride] the glomerular separation [1] was 0.483 ± 0.2, the glomerular width [2] was 1.2 ± 0.062 and the “fraction of imaged embryos annotated as normal kidney” value (“fraction of imaged embryos annotated” below) [3] was 0.833. The “pronephric angle neck segment” value [4] was 0.765 ± 0.013.

In the case of CCn1cc(C(=O)O)c(=O)c2cc(F)c(N3CCNC(C)C3)c(F)c21 (stereo not drawn) [Lomefloxacin hydrochloride], the glomerular separation [1] is reported as 1.54 ± 1.1, the glomerular width [2] is reported as 0.974 ± 0.12 and the “fraction of imaged embryos annotated” value [3] is reported as 0.5. For the same compound, the “pronephric angle neck segment” value [4] was 1.12 ± 0.037.

For CCOC(=O)O[C@]1(C(=O)COC(=O)CC)CC[C@H]2[C@@H]3CCC4=CC(=O)C=C[C@]4(C)[C@H]3[C@@H](O)C[C@@]21C [Prednicarbate], the glomerular separation [1] was 1.89 ± 0.71, the glomerular width [2] was 1.11 ± 0.066 and the “fraction of imaged embryos annotated” value [3] was 0.417. The “pronephric angle neck segment” value [4] was 1.03 ± 0.058.

CCCC(=O)Nc1ncnc2c1ncn2[C@@H]1O[C@@H]2COP(=O)(O)O[C@H]2[C@H]1OC(=O)CCC [Bucladesine sodium salt] was tested, and the glomerular separation [1] was 0.912 ± 0.4, the glomerular width [2] was 0.933 ± 0.04 and the “fraction of imaged embryos annotated” value [3] was 0.917. The “pronephric angle neck segment” value [4] was 0.9351 ± 0.0021.

For OCCN1CCN(CCCN2c3ccccc3Sc3ccc(Cl)cc32)CC1 [Perphenazine], the glomerular separation [1] was 0.838 ± 0.23, the glomerular width [2] was 1.07 ± 0.063 and the “fraction of imaged embryos annotated” value [3] was 0.917. For the same compound, the “pronephric angle neck segment” value [4] was 1.03 ± 0.012.

With CCOC(=O)[C@H](CCc1ccccc1)N[C@H]1CCc2ccccc2N(CC(=O)O)C1=O [Benazepril hydrochloride] the glomerular separation [1] was 0.73 ± 0.18, the glomerular width [2] was 1.05 ± 0.023 and the “fraction of imaged embryos annotated” value [3] was 0.75. The “pronephric angle neck segment” value [4] was 0.964 ± 0.087.

With C[C@]12CC[C@@H]3c4ccc(O)cc4CC[C@H]3[C@@H]1C[C@@H](O)[C@@H]2O [Estriol] the glomerular separation [1] was 0.626 ± 0.2, the glomerular width [2] was 1.03 ± 0.042 and the “fraction of imaged embryos annotated” value [3] was 0.917. The “pronephric angle neck segment” value [4] was 1.026 ± 0.0015.

COc1ccc(CN(CCN(C)C)c2ccccn2)cc1 [Pyrilamine maleate] was tested, and the glomerular separation [1] was 1.29 ± 0.44, the glomerular width [2] was 1.03 ± 0.018 and the “fraction of imaged embryos annotated” value [3] was 0.667. The “pronephric angle neck segment” value [4] was 1.03 ± 0.033.

With NS(=O)(=O)c1cc2c(cc1Cl)NC(C(Cl)Cl)NS2(=O)=O (stereo not drawn) [Trichlormethiazide] the glomerular separation [1] was 0.873 ± 0.36, the glomerular width [2] was 0.992 ± 0.012 and the “fraction of imaged embryos annotated” value [3] was 0.75. The “pronephric angle neck segment” value [4] was 0.899 ± 0.015.

NS(=O)(=O)c1cc2c(cc1Cl)NCNS2(=O)=O [Hydrochlorothiazide] was tested, and the glomerular separation [1] was 1.03 ± 0.25, the glomerular width [2] was 0.972 ± 0.024 and the “fraction of imaged embryos annotated” value [3] was 0.833. For the same compound, the “pronephric angle neck segment” value [4] was 0.937 ± 0.013.

In the case of CCN(CC)CCOc1ccc(C(=C(Cl)c2ccccc2)c2ccccc2)cc1 [Clomiphene citrate (Z,E)], the glomerular separation [1] is reported as 1.1 ± 0.41, the glomerular width [2] is reported as 0.981 ± 0.019 and the “fraction of imaged embryos annotated” value [3] is reported as 0.75. The “pronephric angle neck segment” value [4] was 0.974 ± 0.053.

CC(C)NC[C@H](O)COc1ccc(CC(N)=O)cc1 [(S)-(-)-Atenolol] was tested, and the glomerular separation [1] was 0.84 ± 0.24, the glomerular width [2] was 0.918 ± 0.067 and the “fraction of imaged embryos annotated” value [3] was 0.5. For the same compound, the “pronephric angle neck segment” value [4] was 0.959 ± 0.08.

O=c1[nH]cc(F)c(=O)[nH]1 [5-fluorouracil] was tested, and the glomerular separation [1] was 0.802 ± 0.22, the glomerular width [2] was 1.02 ± 0.042 and the “fraction of imaged embryos annotated” value [3] was 0.75. For the same compound, the “pronephric angle neck segment” value [4] was 1.024 ± 0.0061.

With O=C(Nc1ccccc1)OCC(CN1CCCCC1)OC(=O)Nc1ccccc1 (stereo not drawn) [Diperodon hydrochloride] the glomerular separation [1] was 1.1 ± 0.41, the glomerular width [2] was 0.984 ± 0.04 and the “fraction of imaged embryos annotated” value [3] was 0.818. The “pronephric angle neck segment” value [4] was 1.04 ± 0.024.

With CCCCCCNC(=O)n1cc(F)c(=O)[nH]c1=O [Carmofur] the glomerular separation [1] was 8.71 ± 3.1, the glomerular width [2] was 0.552 ± 0.03 and the “fraction of imaged embryos annotated” value [3] was 0. For the same compound, the “pronephric angle neck segment” value [4] was 1.72 ± 0.072.

With CCCCOC(=O)c1ccc(O)cc1 [Butylparaben] the glomerular separation [1] was 1.67 ± 0.4, the glomerular width [2] was 0.994 ± 0.022 and the “fraction of imaged embryos annotated” value [3] was 0.5. The “pronephric angle neck segment” value [4] was 1.11 ± 0.038.

In the case of C[C@]1(Cn2ccnn2)[C@H](C(=O)O)N2C(=O)C[C@H]2S1(=O)=O [Tazobactam], the glomerular separation [1] is reported as 0.923 ± 0.63, the glomerular width [2] is reported as 1.07 ± 0.018 and the “fraction of imaged embryos annotated” value [3] is reported as 0.75. The “pronephric angle neck segment” value [4] was 0.985 ± 0.018.

C=C1C(=O)O[C@H]2[C@H]1CC/C(C)=C/CC[C@@]1(C)O[C@@H]21 [Parthenolide] was tested, and the glomerular separation [1] was 2.81 ± 1.2, the glomerular width [2] was 0.8373 ± 0.0079 and the “fraction of imaged embryos annotated” value [3] was 0.364. For the same compound, the “pronephric angle neck segment” value [4] was 1.4 ± 0.038.

In the case of S=c1[nH]cnc2nc[nH]c12 [Mercaptopurine], the glomerular separation [1] is reported as 0.832 ± 0.28, the glomerular width [2] is reported as 0.991 ± 0.088 and the “fraction of imaged embryos annotated” value [3] is reported as 0.75. For the same compound, the “pronephric angle neck segment” value [4] was 0.992 ± 0.07.

With COC(=O)C1=C(C)NC(C)=C(C(=O)OCCN(C)Cc2ccccc2)C1c1cccc([N+](=O)[O-])c1 (stereo not drawn) [Nicardipine hydrochloride] the glomerular separation [1] was 1.13 ± 0.73, the glomerular width [2] was 1 ± 0.027 and the “fraction of imaged embryos annotated” value [3] was 0.909. For the same compound, the “pronephric angle neck segment” value [4] was 1.01 ± 0.036.

With CCOC(=O)OC(C)OC(=O)[C@@H]1N2C(=O)[C@@H](NC(=O)[C@H](N)c3ccccc3)[C@H]2SC1(C)C (stereo partly drawn) [Bacampicillin hydrochloride] the glomerular separation [1] was 0.948 ± 0.29, the glomerular width [2] was 1.01 ± 0.017 and the “fraction of imaged embryos annotated” value [3] was 0.917. The “pronephric angle neck segment” value [4] was 0.968 ± 0.034.

For O=C(O)CCC(=O)Nc1ccc(S(=O)(=O)Nc2nccs2)cc1 [Succinylsulfathiazole], the glomerular separation [1] was 0.974 ± 0.39, the glomerular width [2] was 1.03 ± 0.012 and the “fraction of imaged embryos annotated” value [3] was 0.667. For the same compound, the “pronephric angle neck segment” value [4] was 0.997 ± 0.029.

For CC(=O)c1ccc2c(c1)N(CCCN1CCC(CCO)CC1)c1ccccc1S2 [Piperacetazine], the glomerular separation [1] was 0.868 ± 0.28, the glomerular width [2] was 0.976 ± 0.023 and the “fraction of imaged embryos annotated” value [3] was 0.833. The “pronephric angle neck segment” value [4] was 1.01 ± 0.081.

For COc1ccc2c(c1)c(CC(=O)O)c(C)n2C(=O)c1ccc(Cl)cc1 [Indomethacin], the glomerular separation [1] was 3.64 ± 1.7, the glomerular width [2] was 0.781 ± 0.045 and the “fraction of imaged embryos annotated” value [3] was 0. The “pronephric angle neck segment” value [4] was 1.62 ± 0.03.

In the case of C[C@@H]1C[C@H]2[C@@H]3C[C@H](F)C4=CC(=O)C=C[C@]4(C)[C@@]3(F)[C@@H](O)C[C@]2(C)[C@@]1(O)C(=O)COC(=O)C(C)(C)C [Flumethasone pivalate], the glomerular separation [1] is reported as 1.2 ± 0.37, the glomerular width [2] is reported as 1.04 ± 0.015 and the “fraction of imaged embryos annotated” value [3] is reported as 0.25. For the same compound, the “pronephric angle neck segment” value [4] was 0.989 ± 0.0085.

With C=CCSCC1Nc2cc(Cl)c(S(N)(=O)=O)cc2S(=O)(=O)N1 (stereo not drawn) [Althiazide] the glomerular separation [1] was 1.08 ± 0.28, the glomerular width [2] was 0.962 ± 0.12 and the “fraction of imaged embryos annotated” value [3] was 0.5. The “pronephric angle neck segment” value [4] was 1.09 ± 0.083.

With CCn1cc(C(=O)O)c(=O)c2cc(F)c(N3CCNCC3)cc21 [Norfloxacin] the glomerular separation [1] was 0.828 ± 0.22, the glomerular width [2] was 1.05 ± 0.037 and the “fraction of imaged embryos annotated” value [3] was 1. For the same compound, the “pronephric angle neck segment” value [4] was 0.9433 ± 0.0086.
